Measurements reported in PubChem BioAssay (Tox21).
Records with an inconclusive call do not appear. Calls of active or inactive are those of the source. Unless noted, calls follow the shape of the dose curve; as a rule, active = well fitted curve in the direction sought with a large enough effect in the repeat runs; inconclusive = weak or mixed curves; inactive = no such curve, though single readings can be large; an effect the other way counts as inactive or inconclusive.

Tests used:
[1] = qHTS assay to identify small molecule agonists of the RXR signaling pathway - cell viability counter screen (AID 1159529); also: nearly all actives have a fitted effect of over 50% in size; also: potency is read from the fitted curve at half-maximal effect;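 as to activity change, negative = cytotoxicity: HEK 293T cells carrying an RXR-alpha UAS beta-lactamase reporter; series mostly up to about 77 µM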
In short: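 Viability read-out for the RXR-alpha agonist qHTS: luminescent CellTiter-Glo signal after 30 min at RT. HEK 293T bla reporter cells, 2% charcoal-stripped FBS, 16 hr compound incubation; tetraoctyl ammonium bromide as cytotoxic control.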

[2] = qHTS assay to identify small molecule antagonists of the retinoid acid receptor (RAR) signaling pathway - cell viability counter screen (AID 1159551); also: nearly all actives have a fitted effect of over 35% in size
In short: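 Measured by luminescent ATP detection, viability reflects C3RL4 cells treated 6 h at 37 C with test chemicals in the presence of 1 uM (final) retinol.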

[3] = qHTS assay to identify small molecule antagonists of the retinoic acid receptor (RAR) signaling pathway (AID 1159552; also: nearly all actives have a fitted effect of over 50% in size)
In short: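 Using a RARE-driven luciferase construct in C3RL4 cells, retinol at 1 uM final provided the agonist stimulus while compounds were co-applied. After 6 hours at 37 C, luminescence was recorded to flag inhibitors of retinol signaling.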

[4] = qHTS assay to identify small molecule agonists of the retinoic acid receptor (RAR) signaling pathway (AID 1159553); also: potency is read from the fitted curve at half-maximal effect
In short: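 6 hr compound exposure (DMSO vehicle) of overnight-plated C3RL4 RARE-luc cells at 37 C; luminescence quantified after 30 min RT with luciferase reagent.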

[5] = qHTS assay to identify small molecule antagonists of the estrogen related receptor (ERR) signaling pathway from Tox21 library - cell viability counter screen (AID 1224834); also: nearly all actives have a fitted effect of over 30% in size; also: potency is read from the fitted curve at half-maximal effect
In short: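 Seeded ERR cells were rested 6 h at 37 C/5% CO2 before compounds, positive and negative controls or DMSO were added. Incubation continued for 17.5 h, and viability was then quantified by CellTiter-Fluor fluorescence.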

[6] = target: Luciferin 4-monooxygenase (Photinus pyralis) (UniProt P08659); experiment: qHTS assay to identify small molecule inhibitors of firefly luciferase (AID 1224835); also: series mostly up to about 120 µM; nearly all actives have a fitted effect of over 25% in size
Luciferin 4-monooxygenase (Photinus pyralis), sequence (P08659 whole entry, looked up): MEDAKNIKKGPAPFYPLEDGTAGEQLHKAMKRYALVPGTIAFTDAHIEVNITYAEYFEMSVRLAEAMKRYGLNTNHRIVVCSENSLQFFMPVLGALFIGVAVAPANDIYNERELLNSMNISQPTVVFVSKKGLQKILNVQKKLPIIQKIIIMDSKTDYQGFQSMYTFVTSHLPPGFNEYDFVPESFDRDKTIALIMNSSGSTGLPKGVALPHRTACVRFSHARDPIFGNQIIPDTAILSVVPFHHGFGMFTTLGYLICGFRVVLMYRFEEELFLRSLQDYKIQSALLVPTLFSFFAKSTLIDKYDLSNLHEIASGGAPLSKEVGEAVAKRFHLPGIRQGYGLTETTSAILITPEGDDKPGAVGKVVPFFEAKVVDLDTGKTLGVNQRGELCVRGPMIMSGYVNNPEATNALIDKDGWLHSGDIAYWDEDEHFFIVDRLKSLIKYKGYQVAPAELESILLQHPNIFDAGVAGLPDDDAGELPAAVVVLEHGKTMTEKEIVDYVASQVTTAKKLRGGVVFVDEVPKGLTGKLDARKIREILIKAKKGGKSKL
In short: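 Biochemical qHTS: compounds run as interplate titrations against purified firefly enzyme, with D-luciferin and ATP each at its KM concentration. Light output recorded by CCD imaging.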

[7] = qHTS assay to identify small molecule agonists of the constitutive androstane receptor (CAR) signaling pathway - cell viability counter screen (AID 1224836); also: series mostly up to about 92 µM; nearly all actives have a fitted effect of over 45% in size
In short: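 Multiplexed viability check: HepG2-CYP2B6-hCAR cells, 15-point compound dosing, 0.75 uM PK11195 final, 23 h at 37 C, CellTiter-Fluor fluorescence.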

[8] = qHTS assay to identify small molecule antagonists of the constitutive androstane receptor (CAR) signaling pathway - cell viability counter screen (AID 1224837); also: series mostly up to about 92 µM; nearly all actives have a fitted effect of over 45% in size
In short: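 To flag cytotoxic false antagonists, HepG2 hCAR/CYP2B6-2.2kb cells were treated 23 hr with 15-concentration compound series and 50 nM CITCO at 37 C/5% CO2; CellTiter-Fluor fluorescence was the measured end point.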

[9] = qHTS assay to identify small molecule antagonists of the estrogen related receptor signaling pathway with the pleiotropic PPARgamma coactivator (PGC) from Tox21 10K library - cell viability counter screen (AID 1224840; active = well fitted cell-killing curve with a large enough effect in the repeat runs, not every such curve was filed as active; also: nearly all actives have a fitted effect of over 40% in size)
In short: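 Seeded PGC/ERR cells (2,000/well, 6 h, 37 C/5% CO2) get compound by pin tool; 17.5 h incubation at 37 C; CellTiter-Fluor added, 30 min, fluorescence measured.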

[10] = qHTS assay to identify small molecule agonists of the hypoxia (HIF-1) signaling pathway - cell viability counter screen (AID 1224844; calls by dose curve; also: nearly all actives have a fitted effect of over 50% in size; also: potency is read from the fitted curve at half-maximal effect)
In short: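 HRE-bla ME-180; 0.5% dFBS; cpd 17 h, 37C, 5% CO2; CellTiter-Glo lum., 30 min RT, post-FRET read, same wells.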

[11] = target: Thyrotropin receptor (Homo sapiens) (UniProt P16473); experiment: qHTS assay to identify small molecule agonists of the thyroid stimulating hormone receptor (TSHR) signaling pathway (AID 1224843; calls by dose curve; also: nearly all actives have a fitted effect of over 45% in size)
Thyrotropin receptor (Homo sapiens), sequence (P16473 whole entry, looked up): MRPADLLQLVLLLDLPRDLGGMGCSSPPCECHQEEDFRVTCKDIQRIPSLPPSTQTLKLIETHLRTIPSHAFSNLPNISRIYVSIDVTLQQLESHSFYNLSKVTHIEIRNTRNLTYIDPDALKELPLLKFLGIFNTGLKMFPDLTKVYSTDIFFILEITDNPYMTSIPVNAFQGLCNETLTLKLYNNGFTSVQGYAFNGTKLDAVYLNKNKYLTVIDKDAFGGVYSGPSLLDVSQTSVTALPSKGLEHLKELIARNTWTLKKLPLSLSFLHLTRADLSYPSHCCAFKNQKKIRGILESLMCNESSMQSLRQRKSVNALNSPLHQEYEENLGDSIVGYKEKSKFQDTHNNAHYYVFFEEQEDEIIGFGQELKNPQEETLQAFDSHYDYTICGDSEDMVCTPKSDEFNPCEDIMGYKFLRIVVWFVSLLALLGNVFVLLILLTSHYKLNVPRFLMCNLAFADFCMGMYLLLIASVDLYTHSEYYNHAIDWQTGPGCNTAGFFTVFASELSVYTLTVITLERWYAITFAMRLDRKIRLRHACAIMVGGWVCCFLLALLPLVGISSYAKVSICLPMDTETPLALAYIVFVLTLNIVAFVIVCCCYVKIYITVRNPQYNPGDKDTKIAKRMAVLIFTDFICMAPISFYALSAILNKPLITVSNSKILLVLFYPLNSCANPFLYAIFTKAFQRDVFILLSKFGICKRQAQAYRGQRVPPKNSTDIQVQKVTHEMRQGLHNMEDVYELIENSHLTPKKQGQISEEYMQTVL
In short: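 Agonist-mode screen: TSHR HEK293 cells received test chemicals for half an hour at room temperature, then HTRF cAMP detection reagents for one hour prior to fluorescence measurement. Each chemical ran as a 15-concentration series, triplicated.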

[12] = target: Nuclear receptor subfamily 1 group I member 3 (Homo sapiens) (UniProt Q14994); experiment: qHTS assay to identify small molecule antagonists of the constitutive androstane receptor (CAR) signaling pathway (AID 1224838);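 also: HepG2 cells stably expressing hCAR with CYP2B6 luciferase reporter stimulated by CITCO; nearly all actives have a fitted effect of over 40% in size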
Nuclear receptor subfamily 1 group I member 3 (Homo sapiens), sequence (Q14994 whole entry, looked up): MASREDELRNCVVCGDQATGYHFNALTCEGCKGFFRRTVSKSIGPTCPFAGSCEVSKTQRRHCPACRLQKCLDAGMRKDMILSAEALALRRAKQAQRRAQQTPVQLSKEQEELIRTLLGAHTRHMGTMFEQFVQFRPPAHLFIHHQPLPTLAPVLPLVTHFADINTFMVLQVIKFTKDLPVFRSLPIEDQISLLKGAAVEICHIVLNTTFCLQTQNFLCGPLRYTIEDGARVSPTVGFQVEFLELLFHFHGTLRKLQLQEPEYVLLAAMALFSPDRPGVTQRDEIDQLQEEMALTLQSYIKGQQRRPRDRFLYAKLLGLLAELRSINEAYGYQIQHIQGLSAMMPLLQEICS
In short: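 Human hepatoma HepG2 cells expressing hCAR and a CYP2B6 promoter (2.2 kb) luciferase construct; compound titration (15 points) with 50 nM CITCO final, 24 h at 37 C/5% CO2; luminescence via ONE-Glo after 30 min at room temperature.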

[13] = target: Nuclear receptor subfamily 1 group I member 3 (Homo sapiens) (UniProt Q14994); experiment: qHTS assay to identify small molecule agonists of the constitutive androstane receptor (CAR) signaling pathway (AID 1224839); also: nearly all actives have a fitted effect of over 15% in size; also: potency is read from the fitted curve at half-maximal effect;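 as to activation: HepG2 cells stably carrying human CAR and a CYP2B6 luciferase reporter; series mostly up to about 92 µM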
In short: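 Using human hepatoma HepG2 cells engineered with hCAR and a CYP2B6-2.2kb reporter, 15-concentration compound series were incubated 24 h alongside PK11195 at 0.75 uM final, with luminescence quantified afterwards.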

[14] = qHTS assay to identify small molecule antagonists of the estrogen related receptor signaling pathway with the pleiotropic PPARgamma coactivator (PGC) from Tox21 10K library (AID 1224841; call rule not given here; also: actives are mostly falling curves and most rising ones were filed inactive; nearly all actives have a fitted effect of over 50% in size; also: potency is read from the fitted curve at half-maximal effect; as to activity, negative = inhibition: series mostly up to about 92 µM)
In short: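 Test chemicals dissolved in DMSO were applied to pre-incubated (6 h) PGC/ERR cells at 2,000 cells/well for an 18 h, 37 C treatment; reporter luminescence was then read using One-Glo.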

[15] = qHTS assay to identify small molecule antagonists of the estrogen related receptor signaling pathway with the pleiotropic PPARgamma coactivator (PGC) cell viability counter screen (AID 1224822; also: series mostly up to about 46 µM)
In short: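 Counter screen for cell viability: PGC/ERR cells, 6 h pre-incubation after plating, 17.5 h compound exposure at 37 C, fluorescence from CellTiter-Fluor after 30 min.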

[16] = qHTS assay to identify small molecule agonists of the estrogen related receptor signaling pathway with the pleiotropic PPARgamma coactivator (PGC) from Tox21 10K library (AID 1224842); also: nearly all actives have a fitted effect of over 15% in size
In short: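 PGC/ERR reporter cell line, 2,000 cells per well, incubated 6 h at 37 C before 23 nL compound in DMSO was added. After 18 h at 37 C, One-Glo luminescence read following 30 min at room temperature.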
% is scaled to controls: 0 for no effect and ±100 for the full control effect.

COc1cc(Cl)c(OC)cc1N
inactive: Potency [1] | Potency [2] | Potency [3] | Potency [4] | Potency [5] | Potency [6] | Potency [7] | Potency [8] | Potency [9] | Potency [10]

O=[N+]([O-])c1ccc2[nH]ncc2c1
inactive: Potency [1] | Potency [2] | Potency [3] | Potency [4] | Potency [5] | Potency [6] | Potency [7] | Potency [8] | Potency [9] | Potency [11] | Potency [10]

O=C1c2ccccc2S(=O)(=O)N1CCCCN1CCN(c2ncccn2)CC1
inactive: Potency [1] | Potency [2] | Potency [3] | Potency [4] | Potency [5] | Potency [7] | Potency [8] | Potency [12] | Potency [13] | Potency [9] | Potency [11] | Potency [10]

CCOc1ccc(N)c([N+](=O)[O-])c1
inactive: Potency [1] | Potency [2] | Potency [3] | Potency [4] | Potency [6] | Potency [7] | Potency [8] | Potency [12] | Potency [13] | Potency [9] | Potency [14] | Potency [10]

Cc1cc(N)c2cc(NC(=O)Nc3ccc4nc(C)cc(N)c4c3)ccc2n1
inactive: Potency [1] | Potency [2] | Potency [3] | Potency [4] | Potency [5] | Potency [7] | Potency [8] | Potency [12] | Potency [13] | Potency [9]

O=C1OC(=O)C2C3C=CC(C3)C12 (configuration not stated)
inactive: Potency [1] | Potency [2] | Potency [3] | Potency [4] | Potency [5] | Potency [6] | Potency [7] | Potency [8] | Potency [9] | Potency [10]

CCCCCCCCCCCCCCCCCCOS(=O)(=O)O
active: Potency [1] 43.6 µM | Potency [10] 38.9 µM
inactive: Potency [2] | Potency [3] | Potency [4] | Potency [6] | Potency [7] | Potency [8]

COc1cccc(N(C)C(=S)Oc2ccc3c(c2)CCCC3)n1
inactive: Potency [1] | Potency [2] | Potency [3] | Potency [5] | Potency [6] | Potency [7] | Potency [8] | Potency [12] | Potency [13] | Potency [9] | Potency [10]

CCOC(=O)C(=O)CCc1ccccc1
inactive: Potency [1] | Potency [2] | Potency [3] | Potency [4] | Potency [5] | Potency [7] | Potency [8] | Potency [12] | Potency [13] | Potency [9] | Potency [10]

C[N+](C)(C)CCOC(=O)CCC(=O)OCC[N+](C)(C)C
inactive: Potency [1] | Potency [2] | Potency [3] | outcome [15] | Potency [5] | Potency [6] | Potency [7] | Potency [8] | Potency [9] | Potency [10]

CN(C)c1ccc(/C=C/c2ccc([N+](=O)[O-])cc2)cc1
active: Potency [4] 0.219 µM | Potency [13] 0.872 µM
inactive: activity change, negative = cytotoxicity [1] -5.22% [at 6.97 µM] | activity change, negative = cytotoxicity [2] -0.286% [at 8.39 µM] | activity, negative = inhibition [3] 84.6% [at 8.39 µM] | viability change, negative = cytotoxic [5] 1.01% [at 8.39 µM] | viability change, negative = cytotoxic [7] 5.96% [at 8.39 µM] | activity change, negative = cytotoxicity [8] 11.7% [at 8.39 µM] | activity, negative = inhibition [12] 47.3% [at 8.39 µM] | activation [11] -1.26% [at 8.39 µM] | activity change, negative = cytotoxicity [10] -6.06% [at 6.97 µM]

CCCCCCCC/C=C\CCCCCCCC(=O)OCC
inactive: Potency [1] | Potency [2] | Potency [3] | Potency [5] | Potency [6] | Potency [7] | Potency [8] | Potency [12] | Potency [13] | Potency [9] | Potency [14] | Potency [16] | Potency [11] | Potency [10]

CN1C[C@H]2c3ccccc3Oc3ccc(Cl)cc3[C@@H]2C1
inactive: Potency [1] | Potency [2] | Potency [3] | Potency [5] | Potency [6] | Potency [7] | Potency [8] | Potency [12] | Potency [9] | Potency [14] | Potency [11] | Potency [10]

CC(=O)[O][Al][O]C(C)=O
inactive: Potency [1] | Potency [2] | Potency [4] | Potency [5] | Potency [7] | Potency [8] | Potency [9] | Potency [14] | Potency [16] | Potency [10]

CC[N+](C)(CC)CCOC(=O)C(O)(c1ccccc1)C1CCCCC1 (configuration not stated)
inactive: Potency [1] | Potency [2] | Potency [4] | Potency [5] | Potency [6] | Potency [7] | Potency [8] | Potency [9] | Potency [16] | Potency [11] | Potency [10]

NS(=O)(=O)c1ccc(N2CCCCS2(=O)=O)cc1
inactive: Potency [1] | Potency [2] | Potency [3] | Potency [5] | Potency [7] | Potency [8] | Potency [13] | Potency [9] | Potency [14] | Potency [16] | Potency [11] | Potency [10]

CC(=O)NO
inactive: Potency [1] | Potency [2] | Potency [4] | Potency [5] | Potency [6] | Potency [7] | Potency [8] | Potency [12] | Potency [13] | Potency [9] | Potency [11] | Potency [10]

C[N+]1(C)CCC(OC(=O)C(O)(c2ccccc2)C2CCCC2)C1 (configuration not stated)
inactive: Potency [1] | Potency [2] | Potency [4] | Potency [5] | Potency [6] | Potency [7] | Potency [8] | Potency [12] | Potency [13] | Potency [9] | Potency [10]

CCCCC/C=C\C/C=C\CCCCCCCC(=O)NC(C)c1ccccc1 (configuration not stated)
inactive: Potency [1] | Potency [2] | Potency [3] | Potency [6] | Potency [7] | Potency [8] | Potency [12] | Potency [13] | Potency [9] | Potency [11] | Potency [10]

C=C1C(=C/C=C2\CCC[C@]3(C)[C@@H]([C@H](C)/C=C/[C@@H](O)C4CC4)CC[C@@H]23)C[C@@H](O)C[C@@H]1O
inactive: Potency [2] | Potency [3] | Potency [6] | Potency [7] | Potency [8] | Potency [12] | Potency [10]
active: Potency [1] 23.9 µM | Potency [5] 29.8 µM | Potency [14] 29.8 µM

CC(C)(C)OCC1CO1 (configuration not stated)
inactive: Potency [1] | Potency [2] | Potency [4] | Potency [5] | Potency [6] | Potency [7] | Potency [8] | Potency [9] | Potency [10]

CCCCCCCCO[C@@H]1O[C@H](CO)[C@@H](O)[C@H](O)[C@H]1O
inactive: Potency [1] | Potency [2] | Potency [3] | Potency [5] | Potency [7] | Potency [8] | Potency [9] | Potency [11] | Potency [10]
